This is an account of results in PubChem BioAssay AID686979 (National Center for Advancing Translational Sciences (NCATS), 2013).

Structures are written as SMILES. The whole screen tested about 420,000 compounds, of which about 50,000 (12%) were called active. About 26% were inconclusive and are not listed. Only a selection was taken, and actives are over-represented in it overall. Values without a mark were called inactive. The call rests on the fitted dose curve; in most records, active means well fitted inhibition curve with a large enough effect; inconclusive means small, poorly fitted or top-dose-only effect; inactive means flat fitted curve, though single readings scatter.
On the % scale 0 is the no-effect control and ±100 the full control effect; potency means the concentration at half of the fitted maximal effect.

This test in a line: qHTS for Inhibitors of human tyrosyl-DNA phosphodiesterase 1 (TDP1): qHTS in cells in presence of CPT. Further: nearly all actives have a fitted effect of over 55% in size. The conditions noted are these: chicken DT40 Tdp1-/-;hTDP1 cells + 20 nM CPT, ATP luminescence, 48 h; series mostly up to 46.2 µM; activity change, negative = growth inhibition: at the top concentration. An outline of the steps: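 Chicken DT40 Tdp1-/- cells complemented with human TDP1, 400 cells/well, exposed to compounds plus 20 nM camptothecin for at least 48 h at 37 C; viability read as ATP content by CellTiter-Glo luminescence.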
Regarding `COc1ccc(N2C(=O)NC(NS(=O)(=O)c3ccc(Cl)cc3)(C(F)(F)F)C2=O)cc1` (stereo not drawn), the “activity change, negative = growth inhibition” value is 4.4%.

With `CC1Cc2[nH][nH]c(=O)c2C(C2CCCC2)O1` (stereo not drawn), the “activity change, negative = growth inhibition” value was -16.1%.

In the case of `COC(=O)C(CC(=O)Nc1cc(C)ccc1C)Nc1ccccc1OC` (stereo not drawn), the “activity change, negative = growth inhibition” value is -10.3%.

Take `O=C(CNC(=O)c1cccs1)N/N=C/c1cccc(Br)c1`: the “activity change, negative = growth inhibition” value was -7.89%.

Consider `CCCNC(=S)N1CCC(NC(=O)C23CC4CC(CC(C4)C2)C3)CC1`, for which the “activity change, negative = growth inhibition” value was -18.2%.

For the compound `O=C(COc1ccc(Cl)cc1)Nc1ccc(-c2nc3cc(Cl)ccc3o2)c(O)c1`, the “activity change, negative = growth inhibition” value is -16.9%.

`CC(C)(C)CC(C)(C)NCC(O)COCCOc1ccc(Br)cc1` (stereo not drawn): the Potency was 5.17 µM (active).

Take `O=C(Nc1ccc(C(=O)OCc2cc(=O)n3nc(C4CC4)sc3n2)cc1)c1ccc(F)cc1`: the “activity change, negative = growth inhibition” value was -12.1%.

For `C=C1C=C(C)n2ncc(C(=O)Nc3ccccc3O)c2N1`, the “activity change, negative = growth inhibition” value was -15.4%.

Regarding `Cc1cccc(C)c1NC(=O)c1ccc(CN2CCc3ccccc3C2)cc1`, the Potency was 20.6 µM (active).

For `C=Cn1c(C(=O)O)ccc1-c1ccc(OC)cc1`, the “activity change, negative = growth inhibition” value was -3.64%.

Turning to `COc1ccccc1CC(=O)NCCc1c[nH]c2ccccc12`, the “activity change, negative = growth inhibition” value is -3.85%.

`COc1cc(OC)cc(C(=O)NCC(=O)N2CCCCCCC2)c1`: the “activity change, negative = growth inhibition” value is -3.83%.

Regarding `Cc1ccc(S(=O)(=O)N(Cc2nc(-c3ccc(Cl)cc3)no2)C2CCCCC2)cc1`, the Potency was 16.4 µM (active).

As for `CCOc1ccccc1CN1CCN(C2CCC2)CC1CCO` (stereo not drawn), the “activity change, negative = growth inhibition” value is 1.66%.

Regarding `CCOC(=O)C1=C(C)Nc2nc3ccccc3n2C1c1cccs1` (stereo not drawn), the “activity change, negative = growth inhibition” value was 0.312%.

With `NS(=O)(=O)c1ccc(CCNS(=O)(=O)c2cccc3cccnc23)cc1`, the “activity change, negative = growth inhibition” value was 9.19%.

On to `CCc1ccc(C(=O)NN=C2CCCCCC2)s1`, for which the “activity change, negative = growth inhibition” value is 3.08%.

For the compound `O=C(Cc1ccc([N+](=O)[O-])cc1)NCCc1ccc2c(c1)OCO2`, the “activity change, negative = growth inhibition” value was -24.6%.

Regarding `COc1cc(NC(=O)c2ccc(CNc3c(N4CCCC4)c(=O)c3=O)cc2)cc(OC)c1OC`, the “activity change, negative = growth inhibition” value was 1.21%.

As for `COc1ccc(/C=C/C(=O)NC(=S)NN2CCCCC2c2cccnc2)cc1` (stereo not drawn), the “activity change, negative = growth inhibition” value was -1.05%.

Take `C=CCOC(=O)C1=C(C)NC(SCC(=O)OCC)=C(C#N)C1c1ccc(C)cc1` (stereo not drawn): the “activity change, negative = growth inhibition” value was -22.3%.

Consider `C[C@H]1CN([C@@H](C)CO)C(=O)CCCn2cc(nn2)CO[C@@H]1CN(C)S(=O)(=O)c1cccc(C#N)c1`, for which the “activity change, negative = growth inhibition” value is 24.7%.

`COc1ccc(C2OCC3(CO2)SC(=O)NC3=O)cc1OC` (stereo not drawn): the “activity change, negative = growth inhibition” value is 15.1%.

Regarding `COc1ccccc1C(=O)NC(CCSC)C(=O)N1CCN(C(C)=O)CC1` (stereo not drawn), the “activity change, negative = growth inhibition” value is -0.07%.

In the case of `Cc1cccc(N2CC(C(=O)Nc3ccccc3N3CCCC3)CC2=O)c1C` (stereo not drawn), the “activity change, negative = growth inhibition” value is 9.32%.

With `CC(Sc1nc2c([nH]c3ccccc32)c(=O)n1C)c1ccccc1` (stereo not drawn), the Potency was 11.6 µM (active).

On to `Cc1cccc(-n2c(C)cc(/C=N/NC(N)=S)c2C)c1`, for which the Potency was 10.3 µM (active).

As to `O=C(Nc1nnc(-c2ccccc2F)s1)c1ccccc1F`, the “activity change, negative = growth inhibition” value is 8.72%.

`CSc1cccc(NC(=O)CN2C(=O)COc3ccc(S(=O)(=O)N4CCOCC4)cc32)c1`: the “activity change, negative = growth inhibition” value is -17.9%.

On to `Cc1nc2cnc(Nc3ccccc3)nc2n(Cc2ccc(F)cc2)c1=O`, for which the “activity change, negative = growth inhibition” value is -13.7%.

With `CCCS(=O)(=O)NC(=O)C1(C)CCN(C(=O)c2sccc2C)C1` (stereo not drawn), the “activity change, negative = growth inhibition” value was 2.03%.

In the case of `CC(C)CCOc1ccc(C(=O)C[N+]2(C)CCOCC2)cc1`, the Potency was 20.6 µM (active).

Take `CCNC(=O)CC1C(=O)N(c2ccc(F)cc2)C(=O)N1Cc1ccc(C)cc1` (stereo not drawn): the “activity change, negative = growth inhibition” value is -0.743%.

For `Cc1ccc(C2=Nc3c(ccc4ccccc34)C(c3ccncc3)=NN2)cc1`, the Potency is 18.4 µM (active).

As to `COC(=O)C1=C(C)Nc2ncnn2C1c1cccnc1` (stereo not drawn), the “activity change, negative = growth inhibition” value is -0.87%.

On to `Cc1ccc(NC(=O)COC(=O)CNC(=O)c2ccc(Cl)cc2Cl)cc1S(=O)(=O)N1CCOCC1`, for which the “activity change, negative = growth inhibition” value is 16.6%.

With `COc1ccnc(Oc2ccccc2)c1-c1ncn[nH]1`, the “activity change, negative = growth inhibition” value was 1.93%.

As for `O=S(=O)(c1ccc(Br)cc1)N1CCC(c2nc3ccccc3[nH]2)CC1`, the Potency was 18.4 µM (active).

As for `Cc1ccc2nc(N3C(=O)C(O)=C(C(=O)c4ccco4)C3c3cccc(O)c3)sc2c1` (stereo not drawn), the “activity change, negative = growth inhibition” value was -0.56%.

On to `Cc1ccc(S(=O)(=O)Oc2ccc(/C=N/NC(=O)c3c(Cl)cnn3C)cc2)cc1`, for which the “activity change, negative = growth inhibition” value is -25%.

In the case of `COc1ccc(CCn2c(=N)c(C(=O)NCC3CCCO3)cc3c(=O)n4cccc(C)c4nc32)cc1OC` (stereo not drawn), the Potency is 5.17 µM (active).

In the case of `COc1ccc(C(=O)CCC(=O)Nc2ccc(Cl)cc2)cc1`, the “activity change, negative = growth inhibition” value was 1.8%.

Regarding `O=C(CN1CCN(CC(=O)Nc2ccc3c(c2)OCO3)CC1)Nc1ccc(F)cc1`, the “activity change, negative = growth inhibition” value is -6.39%.

`COc1ccc(Nc2cc(C(=O)NCCCN(C)c3ccccc3)c3ccccc3n2)c(OC)c1`: the Potency was 13 µM (active).

`Nc1nc2cc(Cl)ccc2n1N`: the “activity change, negative = growth inhibition” value was -16.6%.

Consider `COC(=O)COc1ccc(S(=O)(=O)Nc2ccc(NC(C)=O)cc2)cc1`, for which the “activity change, negative = growth inhibition” value was -10.2%.

Take `COc1ccccc1N1CCN(Cc2ccc(OC)c3ccccc23)CC1`: the Potency was 16.4 µM (active).

As to `COc1ccc(S(=O)(=O)N2CCCCC2)cc1Br`, the “activity change, negative = growth inhibition” value is 0.0514%.

Turning to `O=C(C1CCN(CC2CCCCC2)CC1)N1CCCC1`, the Potency result is “inactive”.

In the case of `CCOc1ccc(N/C=C/C(=O)c2cc(OC)c(OC)c(OC)c2)cc1`, the Potency was 14.6 µM (active).

With `COc1ccccc1C(=O)OCC(=O)Nc1cccc(S(=O)(=O)NC2=NCCCCC2)c1`, the “activity change, negative = growth inhibition” value is -3.79%.

For `COc1ccc(-c2nc(CS(=O)CC(=O)NCc3cccnc3)c(C)o2)cc1OC` (stereo not drawn), the “activity change, negative = growth inhibition” value is -7.55%.
